# PubChem BioAssay AID686971 (National Center for Advancing Translational Sciences (NCATS), 2013)
# Out of some 360,000 compounds screened, about 7,500 (2.1%) were called active. Entries that show only a call come without a potency. Inconclusive results (about 8%) are left out. This is one part of a sample in which actives are shown more often than they occur. Calls come from the whole dose curve; as a rule, active = well fitted cell-killing curve with a large enough effect; inconclusive = small, poorly fitted or top-dose-only effect, or effect the other way, or another doubt; inactive = no such curve, though single readings can be large or run the other way.
# Experiment: qHTS for induction of synthetic lethality in tumor cells producing 2HG: qHTS for the HT-1080-IDH1KD cell line
# Settings: HT-1080 IDH1 knockdown viability, ATP luminescence, 48 h; series mostly up to 46.1 µM
# Method in brief: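 After a 2 h attachment period, IDH1KD HT-1080 cells took pin-transferred compound for 48 h at 37 °C; ATP-based luminescence after 10 min room-temperature reagent incubation reported viability.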
# Potency is the fitted concentration of half-maximal effect.
row,SMILES,Potency
1,O=C(NCc1cccnc1)C(=O)Nc1nc(-c2ccccc2)cs1,4.61 µM (active)
2,Cc1nc2ccccc2nc1CC(O)(c1ccccc1)c1ccccc1,inactive
3,O=C(Nc1ccc(Cl)cc1)N1CCc2[nH]c3ccccc3c2C1,inactive
4,Cc1cc(=O)c2ccc(NC(=O)c3ccccc3)cc2[nH]1,inactive
5,CC(=O)Nc1c(-c2ccc(C)cc2)nc2ccc(Cl)cn12,inactive
6,COC(=O)c1ccc(NCc2cc(O)ccc2O)cc1,20.6 µM (active)
7,CCC(=O)N1Cc2cc(C(=O)NCc3cccc(F)c3)nc(-c3cccc(C4=CCCC4)c3)c2[C@H]1CCO,inactive
8,CC(C)Cn1cc(-c2cncc3nccn23)cn1,inactive
9,CCCCCCCN=C(C)c1ccccc1O,inactive
10,COc1ccc(C(C)C)cc1-c1ccc2nncn2c1,inactive
11,COc1ccc(/C=N/NC(=O)c2ccccc2)cc1OS(=O)(=O)c1ccccc1,20.6 µM (active)
12,OCCC#Cc1ccc(N2C(c3ccsc3)=Cc3ccc(F)cc3C2c2c[nH]c3ccccc23)cc1 (centres undefined),25.9 µM (active)
13,CC(C)CC[n+]1ccn(C2=C([O-])c3ccccc3C(=O)/C2=N\S(=O)(=O)c2ccccc2)c1,11.2 µM (active)
14,Cc1cccc(-n2ncc(Cl)c(Cl)c2=O)c1,20.6 µM (active)
15,CCC1NC(=O)c2cccnc2-n2c1nc1ccc(C)cc1c2=O (centres undefined),inactive
16,C[C@@H]1CN([C@@H](C)CO)C(=O)c2cc(Br)cnc2O[C@H]1CN(C)Cc1ccc(-c2ccccc2)cc1,inactive
17,COc1ccc2oc(=O)cc(-c3cc4ccccc4o3)c2c1,inactive
18,CCCOc1ccc(C2NC(=O)NC(c3ccccc3)=C2C(C)=O)cc1OCC (centres undefined),inactive
19,O=C(COC(=O)c1cccc(Cl)c1Cl)NC1CCCCCC1,inactive
20,COCCCNC(=O)c1ccc(-c2c(C)noc2C)c2ccoc12,inactive
21,COc1ccc(C(C(O)C(=O)c2c[nH]c3ccccc23)N2CCN(c3ccccc3)CC2)cc1 (centres undefined),inactive
22,Cc1[nH]n(-c2ccc(Cl)cc2)c(=O)c1/C=N/n1c(C)nc2ccccc2c1=O,16.4 µM (active)

row,SMILES,Potency
1,COC(=O)c1ccc(COc2ccc(/C=N/NC(=O)C(=O)Nc3ccc(OC)cc3)cc2OC)o1,inactive
2,CC1(C(=O)Nc2ccccc2Br)CCN1C(=O)CC1CC1 (centres undefined),inactive
3,O=S1(=O)CC(N2CCN(Cc3ccccc3F)CC2)CN1Cc1cn(Cc2ccccc2)nn1 (centres undefined),inactive
4,CCOc1cc(/C=N/NC(=O)c2c(C)nc3ccc(Cl)cn23)ccc1O,inactive
5,CCOC(=O)c1cc(-c2sc(NC(=O)c3ccccc3)nc2C)n(-c2ccc(Br)cc2)n1,inactive
6,CCCCN(CCCC)CCC(O)c1cc2c(Cl)cc(Cl)cc2c2cc(C(F)(F)F)ccc12 (centres undefined),20.6 µM (active)
7,COC(=O)c1ccc(C2CC(=O)Nc3cc(OC)c(OC)cc32)cc1 (centres undefined),inactive
8,OC(COc1ccc(Br)cc1)CN1CCCC1 (centres undefined),inactive
9,COc1ccc(/C(N)=N/OC(=O)Cc2ccccc2)cc1,inactive
10,COC(=O)c1ccc(-c2c(-c3ccccc3)ncc3cc(OC)c(OC)cc23)cc1,inactive
11,OC[C@@H]1CN(Cc2cccs2)C[C@H](n2cnc3c(Nc4ccccc4)ncnc32)O1,inactive
12,O=C(NNC(=O)c1ccc(Cl)nc1)c1ccc(Br)cc1,inactive
13,COc1cccc(/C=C/c2ccc3ccccc3n2)c1OC(C)=O,11.6 µM (active)
14,CCCc1nc2ccccc2n1C(C)C(=O)NC(C)(C)C (centres undefined),inactive
15,CCCc1ccc(C(O)c2ncc(-c3cccc(OC)c3)[nH]2)cc1 (centres undefined),inactive
16,N#Cc1cccc(NC(=O)c2cc(C3CCCCN3C(=O)CCc3ccccc3)on2)c1 (centres undefined),inactive
17,CC/C(=N\NC(=S)NC(C)C)c1ccc(OC(F)F)cc1,inactive
18,COc1ccc(CS(=O)/C(Cl)=C(/Cl)C(=O)Nc2ccc(OC)nc2)cc1 (centres undefined),18.4 µM (active)
19,Cc1onc(-c2c(Cl)cccc2Cl)c1C(=O)NNC(=O)c1c(-c2c(Cl)cccc2Cl)noc1C,inactive
20,CC1CCCC(C)N1C(=O)COC(=O)c1ccccc1C(=O)c1ccccc1 (centres undefined),inactive
21,COc1ccc(CNc2nc(NCc3ccc(OC)cc3)c3ncn(C4CCCC4)c3n2)cc1,4.61 µM (active)
22,O=C(CN1CCCCC1)N1c2ccccc2Sc2ccc(C(F)(F)F)cc21,inactive

row,SMILES,Potency
1,CC(C)n1ncc2c(C(=O)N3CCN(Cc4cccs4)CC3)cc(C3CC3)nc21,inactive
2,COc1ccc(C)c(Cn2c(-c3nonc3N)nc3ccccc32)c1,5.17 µM (active)
3,CC(C)c1cc(C(=O)NC2CCCCCC2)c2ccccc2n1,inactive
4,CCc1nc2ccc(C(=O)N3CCN(S(=O)(=O)CC)CC3)cn2c1N(C=O)CCC(C)C,inactive
5,CCCCCCn1c(SCC(=O)c2ccccc2)nc2c1c(=O)[nH]c(=O)n2C,inactive
6,Cc1c(C(=O)NCc2ccc(C#N)cc2)sc(=O)n1Cc1ccc(C(=O)N(C)C)cc1,inactive
7,O=c1cc(CN2CCCCCCC2)c2c(ccc3ccccc32)o1,inactive
8,O=C(CSc1ccccc1)Nc1ccc(C(=O)Nc2cccc(O)c2)cc1,inactive
9,COc1cc(C(=O)Nn2c(CC(C)C)nc3ccccc3c2=O)cc(OC)c1OC,inactive
10,COc1ccc(CCNC(=O)Nc2ccc3c(c2)c(=O)n(C)n3C)cc1OC,inactive
11,COc1ccccc1N1CCN(C(=O)c2c(-c3c(Cl)cccc3Cl)noc2C)CC1,inactive
12,CC1(C)CN(CCc2ccccc2)C(=O)[C@H]1CC(=O)Nc1ccc(Br)cc1,inactive
13,CCOC(=O)[C@]12CCCC=C1N(CCC1=CCCCC1)C(=O)[C@H](CC(=O)N1CCN(C(=O)c3ccco3)CC1)C2,inactive
14,O=C(Cc1c(O)c2ccccc2[nH]c1=O)NCc1ccccc1,inactive
15,CC(C)C[C@@H]1COc2cc(N3CCC[C@@H]3CO)ccc2S(=O)(=O)N1,inactive
16,COc1cc(C=NNC(=O)c2cccnc2)ccc1OC(=O)c1ccccc1F,inactive
17,Cc1cc(NC(=O)c2ccc(F)cc2)ccc1NC(=O)c1ccco1,inactive
18,COc1ccc(Nc2cc(=O)oc3ccccc23)cc1,5.8 µM (active)
19,CCc1nc2ccc(C(=O)Nc3cc(-c4ccccc4)ccc3OC)cn2c1N(CC)CC(=O)N(C)C,inactive
20,Cc1cc(C)nc(Nc2n[nH]c(-c3ccccc3N)n2)n1,32.6 µM (active)
